Data: PubChem BioAssay (NCATS)
Results filed as inconclusive are left out. The source made the active and inactive calls. Calls follow the shape of the dose curve; as a rule, active = well fitted inhibition curve with a large enough effect; inconclusive = small, poorly fitted or top-dose-only effect; inactive = no such curve, though single readings can be large or run the other way.

Test: qHTS for Inhibitors of the Aldehyde Dehydrogenase Family (ALDH1A2, ALDH1A3, ALDH2, ALDH3A1) (AID 2061307); also: nearly all actives have a fitted effect of over 50% in size; as to Potency: test system not described further here
Settings: ALDH inhibition qHTS; series mostly up to 50.3 µM; activity change, negative = inhibition: at the top concentration
% is scaled to controls: 0 for no effect and ±100 for the full control effect; potency is read from the fitted curve at half-maximal effect.

Row | SMILES | activity change, negative = inhibition | Potency
1 | Oc1ccccc1NCC(O)Cn1ccc2ccccc21 (stereo not given) | -17.6% (inactive) | –
2 | COc1cc(NC(=S)N=Nc2c(O)[nH]c3ccccc23)cc(OC)c1OC | -27.3% (inactive) | –
3 | O=C(Nc1cc(S(=O)(=O)N2CCOCC2)ccc1N1CCCCC1)c1cc(-c2ccccn2)nc2ccccc12 | -18.7% (inactive) | –
4 | N[C@H](Cc1cscn1)C(=O)Nc1cccc(-c2nn3c(=O)cc(N4CCNCC4)nc3s2)c1 | -36% (inactive) | –
5 | Cc1sc(NC(=O)Cc2ccc3c(c2)OCO3)nc1-c1ccc2c(c1)CCN2C(=O)c1ccccc1OC(F)(F)F | – | 3.16 µM (active)
6 | N#CC1CCN(c2nc(Br)cs2)CC1 | -9.32% (inactive) | –
7 | CSc1cc2c(s1)c1cnn(Cc3cccc(N)c3)c(=O)c1n2C | 9.91% (inactive) | –
8 | CCN1CCC(N(CCc2ccccc2)Cc2ccccc2)CC1 | 3.29% (inactive) | –
9 | O=C(O)c1csc(-n2nc(C(F)(F)F)cc2-c2ccc(Cl)cc2)n1 | -9.54% (inactive) | –
10 | Cc1ccc(OCCCn2c(CCN)nc3ccccc32)cc1 | 31.3% (inactive) | –
11 | O=C(CNc1cccc(S(=O)(=O)N2CCOCC2)c1)Nc1ccc(OC(F)(F)F)cc1 | – | 1.27 µM (active)
12 | Cc1ccn2c(=O)c(C(=O)NC(C)c3ccccc3)c(O)nc2c1 (stereo not given) | -34.8% [at 34.4 µM] (inactive) | –
13 | CC(Sc1nc2nn(C3COC3)cc2c(=O)n1-c1ccccc1)c1ccccc1 (stereo not given) | -11.6% [at 34.4 µM] (inactive) | –
14 | OC[C@H]1O[C@@H](OCc2ccccc2)[C@H](O)[C@@H](O)[C@H]1O | -6.16% (inactive) | –
15 | CCc1ccc(CNC(=O)c2cnc3c(C)cccn3c2=O)cc1 | -29.4% [at 34.4 µM] (inactive) | –
16 | COc1ccc(-n2ncc3c2CCCC3NC(=O)c2cccc(OC(F)(F)F)c2)cc1 (stereo not given) | – | 12.6 µM (active)
17 | COc1ccc(C(=O)OCC(=O)Nc2cccc(C(F)(F)F)c2)cc1OC | -19.9% (inactive) | –
18 | CC(=O)c1c(C)n(-c2ccc(N(C)C)cc2)c2ccc(O)cc12 | 11.9% [at 34.4 µM] (inactive) | –
19 | COc1ccc(-n2c(CSCc3ccccc3)c(C(C)=O)c3cc(O)ccc32)cc1 | 1.96% [at 34.4 µM] (inactive) | –
20 | Ic1ccc(CN2CCC(N(CCc3ccccc3)Cc3ccccc3)CC2)cc1 | -21.7% (inactive) | –

Row | SMILES | activity change, negative = inhibition | Potency
21 | Cc1nn(CC(=O)N2CCN(c3cccc(C(F)(F)F)c3)CC2)c(=O)c2cc3sccc3n12 | -29.6% [at 34.4 µM] (inactive) | –
22 | CCn1nc(C)c(CNc2ccc(S(N)(=O)=O)cc2C#N)c1C | -34.8% [at 34.4 µM] (inactive) | –
23 | O=C(Nc1cccnc1Cl)c1cc(-c2cccc(Cl)c2)on1 | -20.9% [at 34.4 µM] (inactive) | –
24 | O=C(c1cccc(Cl)c1)c1no[n+]([O-])c1C(=O)c1cccc(Cl)c1 | – | 12.7 µM (active)
25 | COc1ccc(NC(=O)c2ccc(N3CCOCC3)nc2)cc1 | -43.3% [at 34.4 µM] (inactive) | –
26 | COc1ccc(-n2nc(C(=O)Nc3ccc(Cl)cn3)c3c4ccccc4n(C)c3c2=O)cc1 | -27.2% [at 34.4 µM] (inactive) | –
27 | CNC(=O)c1cc(-c2ccc(N3CCOCC3)cc2)cc2c1OCCN2Cc1cccnc1 | 0% [at 34.4 µM] (inactive) | –
28 | Cc1ccc2c(c1)/C(=C\C(=O)c1cccnc1)C(=O)N2 | 4.36% (inactive) | –
29 | Cn1nnnc1Sc1ncnc2n[nH]c(-c3ccccc3)c12 | -26.4% (inactive) | –
30 | CCOc1ccc(CNC(=O)c2cnc3c(C)cccn3c2=O)cc1 | 0.456% [at 34.4 µM] (inactive) | –
31 | [2H]C([2H])([2H])N1CCC(N(CCc2ccccc2)Cc2ccccc2)CC1 | -6.24% (inactive) | –
32 | CC(Sc1nc2c(cnn2C2COC2)c(=O)n1-c1ccccc1)c1ccccc1 (stereo not given) | 2.05% [at 34.4 µM] (inactive) | –
33 | Fc1ccc(Cn2cnc3ccccc32)cc1Cl | – | 8.96 µM (active)
34 | Cc1cccc(C)c1Nc1c(-c2ccccn2)nc2ccc(Cl)cn12 | -2.05% (inactive) | –
35 | O=C(O)Cc1ccc(S(=O)(=O)N2CCCC2)s1 | – | 11.3 µM (active)
36 | CSCc1cccc(C(=O)Nc2cccnc2)c1 | -17.7% [at 34.4 µM] (inactive) | –
37 | COc1ccc(NC(=O)c2ccc3ccccc3n2)cc1S(N)(=O)=O | -34.1% [at 34.4 µM] (inactive) | –
38 | O=C1NC(c2ccc(N3CCOCC3)cc2)(c2ccsc2)CC(O)=C1Sc1ccccc1Cl (stereo not given) | -25.9% (inactive) | –
39 | COCCN(CC(=O)Nc1cccc(C)c1C)C(=O)c1cc2c(s1)CCC2 | -5.3% (inactive) | –
40 | Cc1ncccc1NC(=O)c1cccs1 | -2.56% (inactive) | –
